Activity calls are given as the source filed them.
biological target: Dihydroorotate dehydrogenase (quinone), mitochondrial (Plasmodium falciparum (isolate 3D7)) (UniProt Q08210); assay: inhibition of P. falciparum DHODH – biochemical, C-terminal His tag, absorbance 600 nm, primary screen (AID 1175); conditions: PfDHODH enzyme, DCIP absorbance 600 nm; higher = more signal, called active from +8 up or from −8 down;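 also: recombinant parasite enzyme with a five histidine tag at its C terminus; test concentration not given here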
Sequence (Q08210 whole entry, looked up): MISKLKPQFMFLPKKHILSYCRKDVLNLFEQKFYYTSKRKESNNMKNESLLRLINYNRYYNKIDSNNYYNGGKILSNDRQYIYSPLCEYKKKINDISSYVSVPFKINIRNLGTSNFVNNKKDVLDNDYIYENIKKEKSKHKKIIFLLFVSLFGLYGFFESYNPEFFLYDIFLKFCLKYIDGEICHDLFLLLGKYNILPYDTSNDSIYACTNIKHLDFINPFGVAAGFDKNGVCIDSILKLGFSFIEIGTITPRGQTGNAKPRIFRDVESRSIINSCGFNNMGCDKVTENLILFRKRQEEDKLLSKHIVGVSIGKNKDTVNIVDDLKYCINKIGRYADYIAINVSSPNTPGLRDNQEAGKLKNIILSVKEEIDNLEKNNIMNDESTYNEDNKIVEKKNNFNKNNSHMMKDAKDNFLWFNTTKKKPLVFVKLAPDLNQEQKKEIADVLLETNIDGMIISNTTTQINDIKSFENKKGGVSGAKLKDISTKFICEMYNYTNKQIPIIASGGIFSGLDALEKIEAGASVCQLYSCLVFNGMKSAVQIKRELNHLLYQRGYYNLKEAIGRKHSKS

Composite z-score, inactive:
COC(=O)[C@@]1(Cc2ccc(F)cc2)[C@H]2c3cc(C(=O)N(C)C)n(CCc4ccc(O)c(O)c4)c3C[C@H]2CN1C(=O)c1ccccc1 -0.137
CCOC(=O)C1=CC[C@@H](c2ccc(OC)cc2)N(S(=O)(=O)c2ccc(C)cc2)[C@H]1c1ccc(C)cc1 -0.329
[N-]=[N+]=NCc1ccccc1[C@@H]1OC(c2ccc(OCCCO)cc2)=N[C@]1(Cc1ccccc1N=[N+]=[N-])C(=O)O 0.454
COC(=O)[C@@]1(Cc2ccccc2)[C@H]2c3cc(C(=O)N(C)C)n(CCSC(=N)N)c3C[C@H]2CN1C(=O)c1ccccc1 0.644
Cc1ccc(S[C@]2(C(=O)NC(C)C)CC(=O)N(C3CCCCC3)[C@@H]2c2ccc(CO)cc2I)cc1 0.62
COC(=O)C(CC#Cc1ccc2c(c1)[C@]1(C(=O)N2)[C@H](C(=O)N2CCc3cc(OC)c(OC)cc3C2)[C@H]2C(=O)O[C@H](c3ccccc3)[C@H](c3ccccc3)N2[C@@H]1c1ccccc1OCCO)C(=O)OC -7.03
C=CC[C@@]12N=C(c3ccc(OCCCO)cc3)O[C@@H]1c1ccccc1N(CCC)C2=O -0.147
CCC(CC)C(O)C1C=CC2C(=O)N(c3ccccc3)C(=O)C2N1Nc1ccccc1F (stereo unspecified) 1.57
C=C(COC)/C(=C/C[C@H](OC(C)=O)c1ccccc1OCCO)c1cc(C(=O)OC)ccc1OC -1.68
CN(C)CCCC[C@@H]1NC(=O)[C@@H]2C[C@H](C(=O)NCCCCCN)[C@H](c3cccc(OCCO)c3)N2C1=O -0.417
COC(=O)C[C@H]1O[C@@]2(C[C@@H]1[Si](C)(C)C)C(=O)N(C)c1ccccc12 -0.655
NC(=O)N1C(=O)C2C(C1=O)C1C=C(CCCO)C2C(C2CC2)N1Cc1sc2ccccc2c1Cl (stereo unspecified) -0.744
CCOC(=O)C1=CCC(c2cc3ccccc3[nH]2)N(CCN2CC(C(=O)OCC)=CCC2c2cc3ccccc3[nH]2)C1 (stereo unspecified) 0.268
COCC(=C=CC[C@H](O)c1ccccc1OCCO)C[C@H](O)COCc1ccccc1 -2.21
COc1ccc([Si](C)(C)[C@@H]2[C@@H](CC(=O)N3CCC[C@H]3CO)O[C@]3(C(=O)N(Cc4ccc(N5CCOC5=O)cc4)c4ccccc43)[C@H]2C)cc1 -2.19
C=C(CCCC)C(=O)CC[C@H](OC(=O)c1ccccc1-c1ccccc1C(=O)O)c1ccc(OCCO)cc1 -1.03
COC(=O)[C@@]1(Cc2ccc(F)cc2)[C@H]2c3cc(C(=O)N4CCCC4)n(Cc4ccccn4)c3C[C@H]2CN1C(=O)c1ccccc1 0.29
O=C1NC(=O)C2C1C=CC(C(O)c1ccc([N+](=O)[O-])cc1)N2Nc1ccccn1 (stereo unspecified) 0.622
CCCC#C[Si](O[C@H](CC)c1cn(Cc2ccccc2)nn1)(C(C)C)C(C)C -0.205
COCCCNC(=O)[C@@]1(CCC(=O)OC(C)(C)C)COC(c2ccc(OCCCO)cc2)=N1 -0.176
C=C(CCCC)/C(=C/C[C@H](OC(C)=O)c1cccc(OCCO)c1)c1cnc2ccccc2c1 -3.15
CN(C)C(=O)[C@]1(Cc2ccccc2)N=C(c2ccc(OCCCO)cc2)O[C@@H]1c1ccccc1CN=[N+]=[N-] -0.979
Cc1ccc(S[C@]2(C(=O)NCc3ccccc3)CC(=O)N(Cc3ccccc3C(F)(F)F)[C@@H]2c2ccc(CO)cc2)cc1 -1.27
CCCN1C(=O)[C@]2(CCC(=O)OC(C)(C)C)N=C(c3ccc(OCCCO)cc3)O[C@@H]2c2ccccc21 0.023
C[N+](C)(C)CCCC[C@@H]1NC(=O)[C@H]2C[C@@H](C(=O)NCCCCCNC(=O)CS)[C@@H](c3cccc(OCCO)c3)N2C1=O -0.867
CO[C@H]1O[C@H](CO)[C@@H](OC(=O)Nc2ccccc2-c2ccccc2)[C@H](OC(=O)Nc2ccccc2)[C@H]1OC(=O)Nc1ccccc1 -0.0626
CC(C)=C1C(=O)C(c2ccccc2)=C2CN3C(=O)N(CCc4ccccc4)C(=O)[C@]3(C)[C@H]21 -0.757
C[C@]1(C(=O)O)c2ccccc2C(=O)N(Cc2cc(F)cc(C(F)(F)F)c2)[C@H]1c1ccc(CO)cc1 -0.215
CN(C)CCCNC(=O)[C@@]1(Cc2ccccc2I)c2ccccc2C(=O)N(C2CCCCC2)[C@H]1c1ccc(CO)cc1 0.201
C#CCN1[C@@H](Cc2ccccc2)C(=O)O[C@H](Cc2ccccc2)[C@@H]1/C=C/C1CC1 0.0255
CCCc1cc2c(n1CCc1ccc(Cl)cc1)C(C)C1CN(C(=O)c3ccccc3)C(C)(C(=O)OC)C21 (stereo unspecified) -0.823
CN1C(=O)[C@@H]2[C@@H](CC(COc3ccccc3)=C3[C@@H](CCc4ccccc4)OB(O)C[C@@H]32)C1=O -0.399
CC(C)(C)OC(=O)CC[C@]1(C(=O)NCC(O)CO)N=C(c2ccc(OCCCO)cc2)O[C@H]1c1ccccc1N=[N+]=[N-] (stereo partly specified) -0.955
COc1ccc([Si](C)(C)[C@H]2[C@H](CC(=O)N3CCC[C@H]3CO)O[C@@]3(C(=O)N(Cc4ccc(N5CCCCC5=O)cc4)c4ccccc43)[C@@H]2C)cc1 -2.66
C=CCOC(=O)[C@H]1[C@@H]2C(=O)O[C@@H](c3ccccc3)[C@@H](c3ccccc3)N2[C@@H](c2ccc(OCCOC(=O)[C@@H]3C[C@@H]4C(=O)N[C@@H](CCCC[N+](C)(C)C)C(=O)N4[C@@H]3c3ccc(O)cc3)cc2)[C@]12C(=O)Nc1ccc(I)cc12 -2.21
O=C(NCc1ccc(F)cc1)[C@H]1C[C@H]2C(=O)N3CCC[C@H]3C(=O)N2[C@H]1c1ccc(O)cc1 -1.47

Reference: PubChem BioAssay
